# From PubChem
# Calb FLC = C. albicans growth inhibition with fluconazole, primary screen, CaCi-2 strain, Alamar Blue fluorescence. growth inhibition, % (concentration not given with the values). AID 1979, 2009. actives 0.57% (n = 300,000). C. albicans CaCi-2 (fluconazole-resistant clinical isolate) + fluconazole, 48 h;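 active = growth inhibition above about 58% in most replicates, limit read from the data, passing the limit was not always enough; inconclusive = exactly half the replicates above a set limit; inactive = most replicates below a set limit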;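 also: all wells also contain fluconazole at 8 µg/ml as a sub-toxic cotreatment; 0% = median of DMSO wells and 100% = median of geldanamycin control wells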
# PP5 primary = PP5 phosphatase inhibitors, primary screen, biochemical, fluorescence | Serine/threonine-protein phosphatase 5 (Homo sapiens), P53041 | inhibition, % at 6.7 µM | actives 0.18% (n = 320,000) | purified PP5c, OMFP substrate fluorescence | AID 1987, 2009;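 active = inhibition above the campaign's mean inhibition across all tested compounds plus 3 SD, cut at about 9.5% in these data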;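 also: 0% = DMSO only and 100% = 100 µM cantharidin control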
# Target sequence (P53041 whole entry, looked up): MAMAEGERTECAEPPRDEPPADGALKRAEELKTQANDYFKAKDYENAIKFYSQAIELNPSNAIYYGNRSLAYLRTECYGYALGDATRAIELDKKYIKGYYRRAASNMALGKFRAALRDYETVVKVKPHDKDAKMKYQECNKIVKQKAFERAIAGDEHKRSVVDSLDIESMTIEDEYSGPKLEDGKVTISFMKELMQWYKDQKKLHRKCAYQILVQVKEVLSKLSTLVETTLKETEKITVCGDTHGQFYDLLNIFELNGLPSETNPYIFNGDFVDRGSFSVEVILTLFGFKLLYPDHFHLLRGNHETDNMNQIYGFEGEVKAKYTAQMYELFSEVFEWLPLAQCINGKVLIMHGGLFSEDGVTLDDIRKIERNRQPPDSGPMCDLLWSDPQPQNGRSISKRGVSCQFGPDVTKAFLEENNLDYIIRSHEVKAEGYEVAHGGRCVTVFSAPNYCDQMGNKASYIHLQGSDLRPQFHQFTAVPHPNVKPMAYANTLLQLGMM
# CSC inhib = cancer stem cell viability inhibitors, primary screen, luminescence; inhibition, % at 7.5 µM; cancer stem cell-like cells viability; AID 2717, 2010; actives 1.1% (n = 300,000); in the data active = inhibition above about 75%; inconclusive = no clear call, values can overlap the other calls; tested in HMLE shEcad cells
# ALR inh = inhibitors of human ALR sulfhydryl oxidase, primary screen, biochemical, H2O2 detection, HRP-luminol luminescence, single point; inhibition, % (no concentration beside the values); AID 485317, 2010; actives 3.8% (n = 290,000); purified ALR, DTT oxidation; FAD-linked sulfhydryl oxidase ALR (Homo sapiens), P55789;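 active = mean replicate inhibition above about 79%, with every replicate also reaching it, limit read from the data; inconclusive = only one of the two criteria met; inactive = mean below limit and not every replicate reaching it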
# PP1 inh = PP1-alpha phosphatase inhibitors, primary screen, counter-screen for PP5 inhibitor project, biochemical, fluorescence, OMFP substrate, single point; purified PP1alpha; inhibition, % at 6.7 µM; actives 0.9% (n = 320,000); AID 2235, 2010; Serine/threonine-protein phosphatase PP1-alpha catalytic subunit (Homo sapiens), P62136;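 active = inhibition above the mean inhibition of all tested compounds plus 3 SD, computed separately for each screening campaign, cut at about 15% in these data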
# An asterisk follows results filed as active; ? = inconclusive; nt = no result shown; ! = not confirmed by another sample. An excerpt weighted towards active compounds, which were near 5.4% of everything screened.
SMILES,Calb FLC,PP5 primary,CSC inhib,ALR inh,PP1 inh
CCN(CC)c1ccc(NC(=O)CCCCCN2C(=O)c3ccccc3C2=O)cc1,7,2,-3,99*,3
COc1ccc(NC(=O)CN2C(=O)NC(c3ccccc3)(c3ccccc3)C2=O)cc1OC,0,6,-6,-2,-2
NC[C@H](Cc1ccccc1)NCCCCC1CCCCC1,nt,1,1,-3,1
CCOC(=O)c1c2ccc(OCC(=O)NN)cc2n2ccccc12,36,0,38,-51,6
Cc1cc(N)c(NC2=CC(=O)CC(C)(C)C2)cc1C,13,1,-11,98*,-9
COc1ccc(OCC(=O)N/N=C/c2ccc(N(C)C)cc2)cc1,-11,3,-10,98*,-2
CCC1C/C(=C/c2ccco2)C(=O)/C(=C/c2ccco2)C1 (centres undefined),nt,-2,-7,97*,1
c1cnc(SCCOc2ccc3c(c2)CCC3)nc1,101*,0,9,0,1
O=C(c1ccco1)N(CCC(c1ccccc1)c1ccco1)Cc1ccco1 (centres undefined),-1,3,-5,10,17*
CCOc1cc(/C=N/NC(=O)CSc2cccc3cccnc23)ccc1O,4,-1,2,99*,-2
CCCCCC/C=N/Nc1nnc(Cc2ccc(OC)c(OC)c2)c(=O)[nH]1,5,1,3,-6,1
CCOC(=O)[C@H]1[C@H]2COc3ccc(Cl)cc3[C@@H]2N2C(=O)c3ccc(Cl)cc3NC(=O)[C@@]12C,nt,0,36,nt,2
COc1ccc(C(=O)n2cc(C(=O)c3cc(C)ccc3O)cn2)cc1OC,0,0,15,30,-2
Cc1cc(C)nc(NC(=NCc2ccc3c(c2)OCO3)NC(=O)Nc2ccccc2)n1,122*,2,-1,-63,-4
CCCCNC(=O)CC(C(=O)N1CCc2ccccc21)n1ccnc1 (centres undefined),-3,0,nt,-12,-3
O=C1c2ccc3c4c(ccc(c24)C(=O)N1NC(=O)C(F)(F)F)CC3,-3,2,-3,-12,1
CN(CC(=O)Nc1nc2ccccc2s1)S(=O)(=O)c1ccc(Cl)cc1,-6,3,3,-6,9
CC(C(=O)Nc1ccc(O)cc1)c1cccc(C(=O)c2ccccc2)c1 (centres undefined),28,1,-3,99*,-2
CN(C)c1ccc(CNC(=O)c2cc(S(=O)(=O)N3CCCC3)cn2C)cc1,1,0,-5,98*,2
O=C1C2CC=CCC2C(=O)N1c1ccc(NCCc2ccccc2F)c([N+](=O)[O-])c1 (centres undefined),0,-1,-10,-5,-1
CCn1cc(SCC(=O)N2CCc3ccccc32)c2ccccc21,2,5,6,98*,7
CN(C)c1ccc(CNC(=O)c2ccc(CNc3c(N4CCCCC4)c(=O)c3=O)cc2)cc1,-3,2,9,98*,1
Cc1cnc(C(=O)Nc2ccc(C(=O)N3CCCCC3)cc2)cn1,?,0,0,100*,-4
CC(=O)Nc1ccc(S(=O)(=O)Nc2ncccn2)cc1,-3,2,-1,-3,-4
COc1ccc(/C=N/NC(=O)CNC(=O)COc2ccccc2)cc1,1,4,7,1,2
CC1CCCCN1c1cc(C#N)c(C#N)cc1[N+](=O)[O-] (centres undefined),-7,-1,81*,5,1
Cc1ccc(C(=O)CSc2cc(C)[nH]c(=O)n2)cc1,-21,2,-17,99*,4
CN(C)c1ccc(/C=N/NC(=O)CNC(=O)c2ccc3c(c2)OCCO3)cc1,?,1,-3,98*,-8
Cc1ccc(NC(=O)COC(=O)c2ccc(NC(=O)CC#N)cc2)cc1S(=O)(=O)N1CCOCC1,nt,nt,8,99*,nt
Cc1[nH]c(=S)c(C#N)c(C)c1Cc1ccc(Cl)cc1Cl,6,-3,-7,2,-2
